Mtb FBA inh = Mtb FBA enzyme inhibitors, primary screen, biochemical, fluorescence, strain H37Rv | 360,000 tested, 2.3% active | purified M. tuberculosis FBA, fluorescence read-out | Fructose-bisphosphate aldolase (Mycobacterium tuberculosis (strain ATCC 25618 / H37Rv)), … | AID 588726, 2011 | inhibition, % at 1 µM; in the data active = inhibition above about 27%;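 note: 0% = vehicle and 100% = reference inhibitor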
Target sequence (P9WQA3 whole entry, looked up): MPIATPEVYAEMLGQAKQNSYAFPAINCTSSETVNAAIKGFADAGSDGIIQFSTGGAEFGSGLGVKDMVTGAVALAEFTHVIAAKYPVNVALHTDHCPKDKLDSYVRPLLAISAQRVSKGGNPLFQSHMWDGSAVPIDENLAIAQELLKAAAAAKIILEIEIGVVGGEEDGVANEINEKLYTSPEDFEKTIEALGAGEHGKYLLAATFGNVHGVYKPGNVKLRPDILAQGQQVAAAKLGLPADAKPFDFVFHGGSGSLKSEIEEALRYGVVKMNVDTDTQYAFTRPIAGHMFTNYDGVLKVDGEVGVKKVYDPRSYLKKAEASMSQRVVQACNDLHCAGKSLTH
RecA intein inh = Mtb RecA intein splicing inhibitors, primary screen, biochemical, fluorescence, HTS. cell-free RecA intein splicing. inhibition, % (no concentration beside the values). 290,000 tested, 0.75% active. AID 2221, 2009; in the data active = inhibition above about 30%;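 note: 0% = vehicle wells and 100% = reference inhibitor control wells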
GDH-TPI counter-1 = GDH-TPI coupling enzyme inhibitors, primary screen, artefact control for M. tuberculosis FBA inhibitor project, biochemical, absorbance, full deck; GDH-TPI coupled enzyme counterscreen, NADH absorbance; inhibition, % at 4.8 µM; 360,000 tested, 1.2% active; AID 588335, 2011; in the data active = inhibition above about 30%;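 note: 0% = DMSO wells and 100% = wells lacking the enzyme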
Mtb bLac sens = beta-lactam sensitization of Mtb H37Rv, H37Rv. M. tuberculosis H37Rv growth with meropenem, percent inhibition. inhibition, % at 25 µM. 330,000 tested, 0.27% active. AID 434955, 2010;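 note: growth measured after seven days incubation then overnight dye step; 0% = bacteria only wells and 100% = bacteria with antibiotic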
Rv3671c protease = Rv3671c serine protease inhibitors, primary screen, biochemical, fluorescence polarization, M. tuberculosis H37Rv; inhibition, % at 5.96 µM; 320,000 tested, 0.048% active; AID 2606, 2010; in the data active = inhibition above about 38%;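 note: extracellular domain of Rv3671c used as enzyme; 0% = enzyme with DMSO and 100% = no enzyme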
Mtb UGM inh = M. tuberculosis UGM enzyme inhibitors, primary screen, biochemical, fluorescence polarization, single point. purified UGM, fluorescence polarization probe displacement. inhibition, % at 10 µM. 320,000 tested, 0.06% active. AID 504406, 2011; in the data active = inhibition above about 10%, passing the limit was not always enough
Target sequence (P9WIQ1 whole entry, looked up): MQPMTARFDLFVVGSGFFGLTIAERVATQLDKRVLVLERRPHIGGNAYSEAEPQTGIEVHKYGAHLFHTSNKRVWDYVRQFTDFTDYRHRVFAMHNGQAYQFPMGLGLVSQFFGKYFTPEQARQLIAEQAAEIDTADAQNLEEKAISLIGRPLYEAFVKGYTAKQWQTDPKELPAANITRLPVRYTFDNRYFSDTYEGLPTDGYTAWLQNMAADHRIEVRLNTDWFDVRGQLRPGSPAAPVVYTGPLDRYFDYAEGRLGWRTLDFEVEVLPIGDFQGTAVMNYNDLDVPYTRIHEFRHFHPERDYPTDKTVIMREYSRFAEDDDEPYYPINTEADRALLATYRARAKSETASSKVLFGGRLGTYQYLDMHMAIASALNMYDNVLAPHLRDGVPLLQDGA
Mtb FBA inh conf = M. tuberculosis aldolase blockers, biochemical, fluorescence, strain H37Rv, confirmation | shares compounds with Mtb FBA inh | purified M. tuberculosis FBA, fluorescence read-out | inhibition, % at 1 µM | 5,600 tested, 78% active; in the data active = inhibition above about 27%;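 note: 0% = vehicle wells and 100% = reference inhibitor wells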
GDH-TPI counter-2 = GDH-TPI coupling enzyme inhibitors, artefact control for M. tuberculosis FBA inhibitor project, biochemical, fluorescence, high throughput; shares compounds with Mtb FBA inh; GDH-TPI coupled enzyme counterscreen; inhibition, % at 1 µM; 5,600 tested, 81% active; in the data active = inhibition above about 10%
GDH-TPI DR = GDH-TPI coupling enzyme inhibitors, dose response, artefact control for M. tuberculosis FBA inhibitor project, biochemical, fluorescence, IC50. 170 tested, 79% active. IC50, µM. AID 652145, 2013. GDH-TPI coupled enzyme assay, artifact counterscreen. shares compounds with Mtb FBA inh
Numbers without * were called inactive; / = no result shown; + = active, no number. Rows were chosen to be rich in hits. Some 4% of all compounds tested hit in one or more screens of this group. Unless noted, the rule behind the calls is not given here.

SMILES | Mtb FBA inh | RecA intein inh | GDH-TPI counter-1 | Mtb bLac sens | Rv3671c protease | Mtb UGM inh | Mtb FBA inh conf | GDH-TPI counter-2 | others
Cc1cc(=O)oc2cc(OCC(=O)OC(C)C(=O)Nc3ccc(S(N)(=O)=O)cc3)ccc12 (configuration not stated) | 33.4* | / | 17.6 | -2.0 | -0.6 | -2.0 | 81.8* | 66.3*
O=C(Nc1cccc2ccccc12)N1CC=C(c2ccccc2)CC1 | 32.9* | 0.6 | -0.9 | 1.9 | 2.9 | -1.1 | 54.8* | 67.5*
c1ccc2c(N3CCOCC3)nc(N3CCOCC3)nc2c1 | 110.1* | 3.2 | 14.2 | -8.1 | 1.9 | 2.3 | + | 163.1*
CC(C)CN(C(=O)COC(=O)CSc1ccccc1)c1c(N)n(Cc2ccccc2)c(=O)[nH]c1=O | 7.6 | -3.8 | 1.4 | -1.0 | -0.7 | 1.9 | / | /
CCCCCCC(=O)N=Nc1c(O)[nH]c2ccc([N+](=O)[O-])cc12 | 3.4 | 0.9 | 2.1 | 0.4 | -4.8 | 2.5 | / | /
CC12CCC(=O)N1C(C(=O)OCC(=O)Nc1ccc(C(F)(F)F)cc1)CS2 (configuration not stated) | -2.5 | / | -1.4 | 2.0 | -11.5 | 1.5 | / | /
COc1ccc2cc(C(=O)C3CCCN(C(=O)c4csnn4)C3)ccc2c1 (configuration not stated) | 95.8* | -1.1 | 25.6 | -6.5 | -5.5 | 2.8 | 43.8* | 35.0*
COc1ccc(Br)cc1CN(C)CC(O)COc1ccc(Br)cc1 (configuration not stated) | 53.2* | 6.1 | 16.4 | 93.0 | -0.6 | 2.1 | 66.7* | 53.6*
COc1ccccc1C(=O)N/C(=N/c1nc(C)cc(C)n1)Nc1ccccc1 | 2.6 | 3.2 | 0.5 | 3.7 | 7.1 | 0.9 | / | /
COC(=O)c1cc2c(s1)-c1ccc(OC)cc1CC2 | 109.5* | -6.9 | 18.4 | 60.2 | -5.0 | -1.9 | 106.5* | 94.1*
Nc1c(C(=O)NCc2ccc(F)cc2)c2nc3ccccc3nc2n1CCCN1CCOCC1 | 47.9* | -149.0 | 10.8 | 100.0 | 14.1 | 1.1 | + | +
CC(=O)OCC1CC(COC(C)=O)C(COC(C)=O)CC1COC(C)=O (configuration not stated) | 4.0 | / | 16.4 | / | / | / | / | /
CCNC(=O)C1(C)CCCN(Cc2cccc3ccccc23)C1 (configuration not stated) | -1.9 | / | -3.1 | / | / | / | / | /
Cc1ccc(S(=O)(=O)NCCC(=O)OCC(=O)NC(=O)c2cccn2C)cc1 | -4.2 | 1.9 | 0.3 | 28.1 | -1.2 | -1.7 | / | /
COC(=O)C1=CN(Cc2cccs2)C=C(C(=O)OC)C1c1cccc(Cl)c1 | 71.1* | -6.2 | 6.8 | -3.1 | -16.8 | -0.6 | 64.9* | 53.4*
COCc1nnc(NC(=O)C2CC(=O)N(CCc3ccc(F)cc3)C2)s1 (configuration not stated) | 1.3 | 0.6 | 0.7 | 4.4 | 1.3 | 2.6 | / | /
O=C(O)c1ccc(-c2ccccc2)[nH]c1=O | 105.6* | 0.3 | 18.7 | -4.1 | -3.2 | -3.7 | + | +
CCc1ccc(N2CC(C(=O)OCc3nc4ccsc4c(=O)[nH]3)CC2=O)cc1 (configuration not stated) | 8.7 | / | 11.8 | -1.6 | 14.2 | -0.4 | / | /
Cc1c(O)ccc2c(CC(=O)N[C@@H](Cc3c[nH]c4ccccc34)C(=O)O)cc(=O)oc12 | 37.8* | 1.2 | 8.6 | -4.2 | 5.2 | 0.5 | 89.4* | 61.7*
COc1ccc2[nH]c(C(=O)O)c(CCC(=O)O)c2c1 | 41.5* | 2.3 | -0.6 | -7.6 | 8.6 | -4.0 | 77.9* | 59.0*
COC(=O)C1=CN(Cc2cccs2)C=C(C(=O)OC)C1c1ccc(OC)cc1OC | 85.2* | -182.2 | -4.2 | 2.4 | -12.4 | 0.5 | 89.5* | 93.1*
CC(C)CC(C(=O)Oc1ccc2c3c(c(=O)oc2c1)CCC3)N1C(=O)c2ccccc2C1=O (configuration not stated) | 31.1* | 0.4 | 4.3 | / | / | / | 12.8 | -3.0 | GDH-TPI DR=5.55*
CCN(CC)S(=O)(=O)c1ccc(OC)c(NC(=O)C2CC(=O)N(c3ccc(C)cc3)C2)c1 (configuration not stated) | -0.5 | -4.4 | -6.3 | -2.9 | -2.2 | 0.8 | / | /
Nc1cccc(C#Cc2ccc3c(c2)C(=O)/C(=C/c2ccsc2)O3)c1 | -1.9 | / | 9.1 | 0.9 | -10.0 | / | / | /
CCCc1nc2ccc(Cl)cn2c1Cc1ccc(C)cc1 | 3.9 | / | / | / | / | / | / | /
SMILES | Mtb FBA inh | RecA intein inh | GDH-TPI counter-1 | Mtb bLac sens | Rv3671c protease | Mtb UGM inh | Mtb FBA inh conf | GDH-TPI counter-2 | others
CC(C)CN1CC(Br)C(=O)NC1=O (configuration not stated) | 0.2 | / | 2.2 | / | / | / | / | /
COc1ccccc1C(=O)NCCCN1CCCC1=O | -0.6 | -4.3 | -11.2 | -4.2 | 3.9 | -1.1 | / | /
O=C(Nc1nc2ccc(SC(F)F)cc2s1)c1ccc(NS(=O)(=O)c2ccc(F)c(F)c2)cc1 | 54.8* | 0.6 | 29.3 | 99.6 | -212.6 | 0.0 | + | +
Oc1ccc(-c2nc3c4c(ncn3n2)-c2ccccc2CC42CCCC2)cc1 | -1.3 | 1.8 | 3.6 | 8.7 | 4.3 | 1.4 | / | /
CSCC[C@H](NC(=O)Cc1c(C)c2cc3c(C)c(C)oc3cc2oc1=O)C(=O)N[C@@H](C(=O)O)c1ccccc1 | 21.3 | / | 9.7 | / | / | / | / | /
CCc1ccccc1Cn1c(=O)oc2cccnc21 | 40.4* | -0.7 | -7.3 | -14.0 | 7.1 | -0.9 | 41.4* | 37.0*
CCCCCC(=O)N1C[C@@H](n2cc(-c3ccc(F)cc3)nn2)[C@H](O)C[C@@H]1c1ccc(Cl)cc1 | 2.3 | / | 7.5 | / | / | / | / | /
CCOC(=O)C1=C(COC(=O)/C=C/c2ccc(SC)cc2)NC(=O)NC1C (configuration not stated) | 40.2* | -0.7 | 18.7 | -6.4 | -8.1 | 0.2 | 34.8* | 22.8*
Cc1cc(OCc2nn[nH]n2)c2c(C)c(Cc3ccccc3)c(=O)oc2c1 | 104.8* | 5.5 | 3.4 | -5.0 | -6.6 | -0.4 | 66.1* | 58.2*
CC(=O)OC1CCC2(C)C(COc3ccc4ccc(=O)oc4c3)C(C)(O)CCC2C1(C)C (configuration not stated) | 78.6* | 8.7 | 21.6 | 14.6 | -3.1 | 1.6 | 42.0* | 38.4*
COC(=O)C1=C(C)NC2=C(C(=O)CCC2)C1c1cn(Cc2ccc(Br)cc2)nc1-c1ccccc1 (configuration not stated) | 27.8* | -80.4 | 9.7 | 4.6 | -9.1 | -2.8 | 41.4* | 29.8*
Cn1c(-c2cccc(F)c2)nc2c1c(=O)[nH]c(=O)n2Cc1ccccc1 | 27.5* | -2.1 | -12.8 | -1.4 | 2.9 | 1.1 | 4.3 | -3.1
O=C1CCCC2=C1C(c1ccc(O)c(O)c1)c1c(ccc3ncccc13)N2 (configuration not stated) | -2.2 | -2.1 | 9.5 | -5.3 | -0.5 | 0.9 | / | /
Cn1nc(C(C)(C)C)cc1N1C(=O)CCC1(C)C(=O)NCc1ccccc1 (configuration not stated) | 3.0 | / | / | / | / | / | / | /
CN(C)c1ccc(-c2ccnc3c2CC(C)(C(=O)Nc2ccc(Cl)c(C(F)(F)F)c2)O3)cc1 (configuration not stated) | 84.2* | / | 24.8 | / | / | / | 54.2* | 40.5*
CCCCNc1ncnc2sc3c(c12)CCN(CCC)C3 | 34.1* | -2.4 | 8.6 | 5.6 | 4.7 | -2.8 | 98.8* | 89.5*
COC(=O)c1sccc1NC(=O)/C=C/C(=O)O | 2.2 | -0.1 | 7.0 | 5.0 | -6.3 | 1.0 | / | /

Assay outcomes: PubChem BioAssay, several laboratories
